Results published in the OligoGym collection.

Target: PEG10
Assay: pooled miR-30 sensor sort-seq; sequence = guide strand
Conditions: shRNA
Further: reference of the scale not given here.

Sequence | sensor-assay potency score (higher = more potent)
TTGCCATCGAACTTCTCTGGGA | -0.275
TCTTTCTTTTTCTTCCTGCGTC | -0.141
TTCTCTGGGAGGTCTTCTGGGC | -0.944
TTAAGTTGTTGATCTCTTCAGA | -0.104
TTGATCTCTTCAGAGAGCTCGT | 0.178
TCAACTGAGAAATCCCTGGTGC | 0.598
TTTGGCAACCTCTCGCCTCTGA | -0.158
TTGTGCATCAGGTAGTGGGAGC | -1.26

Target: PEG3
Assay: as above
Conditions: shRNA

Sequence | sensor-assay potency score (higher = more potent)
ATAACCTCTAGCATGAATCTTC | -0.113
TTGATCGTGAATCGAGCCCTTC | -0.255
TTATCATCTGACATTCTGGGGA | 0.23
TTCACTGACAGCCACACTGTGG | -0.755
TTTCTTTTTAGCACGAGCCTTC | -0.635
TTGTGTTGAGGTCTTCGCTGGT | 0.119
TTCAATGAAATGTCCTTCCAGT | 0.297
TTGATCTTCACCTTCTTCTGGG | 0.701
TTTGTCATCAGGGTCATCCTTC | 0.301
TTATAGTATGACTCTTCTGAGA | -1.1
TTCTTCTACCTGAATCTCTTGA | 0.127
TAATCTCTCTGATACTCGCTGA | -0.226

Target: PELI3
Assay: as above
Conditions: shRNA

Sequence | sensor-assay potency score (higher = more potent)
TGGAACATGTCTGTGTCGCTAT | 0.131
TCAATCATGTTCTCTGTGGAGC | -0.446
TATCATGTGTATACTCCACTAT | -0.135
TCTGTGTCGCTATCATGTGTAT | -0.903
TGTCTGTGTCGCTATCATGTGT | -0.284
TTGCTAGAGGCATCGAAGCCAG | -0.912
ATTGGTGGTCAGTCCATCCATC | -0.798
TGTATACTCCACTATGACCGAG | -0.429
ATCATGTTCTCTGTGGAGCGGC | -0.826
ATCATGTGTATACTCCACTATG | -1.35
TACACATTCCCACAGACCGAGA | -1.66
AAGTCAATCATGTTCTCTGTGG | -0.484

Target: PEX11G
Assay: as above
Conditions: shRNA

Sequence | sensor-assay potency score (higher = more potent)
TAGACAAACATGGCCAGGTCAT | -0.9
TTGCTTAGTGTAGACAAACATG | -1.38
TAGTGTAGACAAACATGGCCAG | -0.684
TTAGTGTAGACAAACATGGCCA | -0.26
TGGACACCACCAACAGACGTGT | -1.09
TTCCCTAGGACGGAGACACAGC | -1.05
AACCAGAACTCCACCAACCAGC | -1.17
AAGAGTCGCAAGATGGTCCTGC | 0.55
